The subject of assay [1] is Human papillomavirus type 1a protein E7 (residues 44-93). The experiment in a line: HPV1a E7 fragment binders on microarrays, primary screen, biochemical, small-molecule microarray, residues 44-93, 635 nm fluorescence (AID 1108).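 Further: E7 fragment applied at 1 µg/mL in TBST for 1 h at 4 C; score combines spot fluorescence with its signal to noise ratio.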 Conditions: small-molecule microarray binding, fluorescence 635 nm; higher = more signal.
Assay [2] in a line: modulators of HCV replicon luciferase signal, primary screen, HCV replication inhibitor project, Huh7 cells, luciferase reporter (AID 1109).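 Further: huh7 hepatoma cells harbouring a luciferase neomycin HCV replicon reporter; luciferase luminescence as measure of HCV replicon replication; test concentration not given here.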 The settings on record: 48 h, higher = more signal.
Assay [3] has as its target Left-right determination factor 2 (Homo sapiens) (UniProt O00292). Briefly: LEFTY2 binders on small-molecule microarrays, primary screen, biochemical, small-molecule microarray, 635 nm fluorescence scan (AID 1110). Conditions: LEFTY2 binding, higher = more signal.
Assay [4] has as its target Calmodulin-1 (Homo sapiens) (UniProt P0DP23). The experiment in a line: CALM1 binders on microarrays, EGTA buffer, profiling panel, biochemical, small-molecule microarray, Cy5-labelled CALM1 (AID 1111).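 Further: labelled calmodulin applied in Tris saline Tween buffer holding calcium plus EGTA and DTT.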 The settings on record: Cy5-CALM1 binding fluorescence, higher = more signal.
Assay [5] has the same target. The experiment in a line: calcium-bound CALM1 binders on microarrays, profiling panel, artefact control for SMM control-protein annotation, biochemical, small-molecule microarray, Cy5-labelled CALM1, plus calcium (AID 1112).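 Further: score merges spot fluorescence with signal to noise from triplicate slides.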 The settings on record: Cy5-CALM1 binding fluorescence, higher = more signal.
Assay [6] is described as follows: small-molecule microarray binders of probe aWnt5a, primary screen, biochemical, biotinylated probe, 635/667 nm fluorescence (AID 1113).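 Further: score merges 667 nm fluorescence intensity with signal-to-noise per printed feature.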 The settings on record: higher = more signal.
The nature of assay [7]: small-molecule microarray binders of probe aShh, primary screen, biochemical, biotinylated probe, 635/667 nm fluorescence (AID 1114).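 Further: probe is biotin-labelled aShh protein from a stem cell growth factor screen; measures binding of labelled protein to compounds printed on the slide; score merges feature fluorescence at 667 nm with signal-to-noise.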 Conditions: higher = more signal.
Assay [8] can be described thus: small-molecule microarray binders of probe aNog, primary screen, biochemical, biotinylated probe, 635/667 nm fluorescence (AID 1115).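 Further: probe is biotinylated aNog protein used at 0.15 µg/mL for 1 h at 4 C; z-score combines 667 nm fluorescence of each spot with its signal to noise.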 Conditions: higher = more signal.
Assay [9] addresses Torsin-1A-interacting protein 1 (Homo sapiens) (UniProt Q5JTV8). The experiment in a line: LAP1 binders from COS7 cell lysate, primary screen, small-molecule microarray, 635/667 nm fluorescence (AID 1116). The settings on record: COS7-hLAP1 lysate binding, 635 nm fluorescence, higher = more signal.
Assay [10] concerns the target Alpha-bungarotoxin (Bungarus multicinctus) (UniProt P60615). Briefly: alpha-bungarotoxin binders on microarray, profiling panel, artefact control for SMM control protein annotation, biochemical, small-molecule microarray, Alexa647 label, 635/667 nm fluorescence (AID 1117). The settings on record: alpha-BTX-A647 binding fluorescence, higher = more signal.

Structures are written as SMILES.

Chain of Torsin-1A-interacting protein 1 (Homo sapiens) (Q5JTV8 whole entry, looked up): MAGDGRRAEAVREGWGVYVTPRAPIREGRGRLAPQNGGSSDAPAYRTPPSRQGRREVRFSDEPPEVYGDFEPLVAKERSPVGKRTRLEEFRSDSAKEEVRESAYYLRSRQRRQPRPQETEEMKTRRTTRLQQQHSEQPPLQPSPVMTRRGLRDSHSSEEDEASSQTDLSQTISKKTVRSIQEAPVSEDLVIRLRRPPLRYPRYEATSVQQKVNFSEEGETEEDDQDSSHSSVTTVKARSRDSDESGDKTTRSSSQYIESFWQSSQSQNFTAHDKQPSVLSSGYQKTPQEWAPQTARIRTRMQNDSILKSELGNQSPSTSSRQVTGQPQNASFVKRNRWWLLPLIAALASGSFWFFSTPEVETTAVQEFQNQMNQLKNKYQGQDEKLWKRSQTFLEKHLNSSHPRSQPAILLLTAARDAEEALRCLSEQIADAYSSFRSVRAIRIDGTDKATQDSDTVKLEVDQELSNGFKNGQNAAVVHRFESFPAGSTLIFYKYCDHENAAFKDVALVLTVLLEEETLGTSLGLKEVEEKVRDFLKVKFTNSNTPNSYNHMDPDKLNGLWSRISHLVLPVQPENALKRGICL
Chain of Alpha-bungarotoxin (Bungarus multicinctus) (P60615 whole entry, looked up): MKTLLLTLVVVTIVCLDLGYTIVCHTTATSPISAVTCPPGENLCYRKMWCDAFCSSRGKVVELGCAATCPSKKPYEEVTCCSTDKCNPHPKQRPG
Chain of Left-right determination factor 2 (Homo sapiens) (O00292 whole entry, looked up): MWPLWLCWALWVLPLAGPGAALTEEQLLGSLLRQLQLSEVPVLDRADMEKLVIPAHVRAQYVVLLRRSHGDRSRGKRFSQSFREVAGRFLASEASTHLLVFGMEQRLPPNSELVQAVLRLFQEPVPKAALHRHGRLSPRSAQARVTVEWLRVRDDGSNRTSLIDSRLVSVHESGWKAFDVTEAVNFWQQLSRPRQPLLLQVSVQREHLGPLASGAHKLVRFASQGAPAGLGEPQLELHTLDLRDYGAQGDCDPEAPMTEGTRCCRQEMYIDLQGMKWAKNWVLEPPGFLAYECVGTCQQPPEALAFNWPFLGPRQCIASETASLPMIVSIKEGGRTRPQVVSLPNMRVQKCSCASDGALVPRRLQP

For the molecule `O=C1OCCC/C=C\[C@H]2OC34C=CCN(CCN5CCOCC5)C(=O)[C@H]3N(CCCO)C(=O)[C@@H]4C12` (stereo not given in full), the composite z-score in assay [1] is -0.941; in [3], -0.27; in assay [4], -1.01; in [5], -0.147; in assay [6], -0.18; in [7], -0.26. The composite z-score is -0.23 in [8], 1.05 in assay [9] and 1.19 in [10]. Also, the z-score in [2] was -0.61.
As to `CCCC[C@@H]1C[C@H]1[C@@H](NC(=O)c1ccco1)c1ccc(Cl)cc1`, the composite z-score in assay [1] was 1.28; in assay [3] it was 0.232; in [4], 1.68; in [5], 1.1; in assay [6], -0.0125; in [7], 0.336. In addition, the composite z-score in [8] is 0.314; in assay [9], 1.4; in [10], 1.33. Further, the z-score in assay [2] was -2.37.
As to `CN1C(=O)C2C=CC(C(O)c3cc(C(F)(F)F)cc(C(F)(F)F)c3)N(N3CCCCC3)C2C1=O` (stereo not given), the composite z-score in assay [1] was 1.24; in [3], -0.599; in assay [4], 1.34; in [5] it was 0.769; in assay [6], 0.0775; in assay [7], 0.42. In addition, the composite z-score in [8] was found to be 1.15; in assay [9] it was 0.287; in assay [10] it was 0.49. Further, the z-score in assay [2] was -0.353.
On to `CCOC(=O)[C@H]1C/C=C/C[C@H](C(=O)OCC)C(=O)O[C@H]2[C@@H](OC)O[C@H](CO)[C@@H](OC(=O)Nc3cccc(F)c3)[C@@H]2OC1=O`, for which the composite z-score was 1.14 in assay [1]; -0.169 in assay [3]; -0.192 in assay [4]; -0.273 in [5]; -0.0243 in [6]; 0.0818 in assay [7]. Besides, the values for the composite z-score in [8], in assay [9] and in assay [10] were 1.93, 0.556 and 0.729, respectively. In [2], the z-score was -3.56.
Turning to `C=C/C=C/[C@H]1C(=C)CN([C@@H](Cc2ccccc2)C(=O)OC)[C@@H]1[C@H](O)Cc1ccccc1`, the composite z-score in assay [1] was -0.784; in [3] it was -1.09; in assay [4], -0.679; in [5] it was -1.1; in assay [6], -0.129; in [7] it was -0.138. For the same molecule, the composite z-score in assay [8] is -0.0624; in assay [9] it was -0.207; in assay [10], -0.217. Also, in assay [2], the z-score is -0.331.
On to `C=CCNC(=O)[C@H]1[C@@H]2C(=O)O[C@@H](c3ccccc3)[C@@H](c3ccccc3)N2[C@@H](c2ccc(O)cc2)[C@]12C(=O)N(C(=O)OCCOC)c1ccc(C#CCNC(N)=O)cc12`, for which the composite z-score was 0.863 in [1]; 1.01 in assay [3]; -0.0456 in assay [4]; 0.143 in [5]; 0.0077 in assay [6]; -0.0769 in assay [7]. Moreover, the composite z-score was 0.0989 in assay [8], 0.585 in [9] and 1.07 in assay [10]. Moreover, in [2], the z-score was -0.767.
As to `COC(=O)[C@@]1(Cc2ccc(F)cc2)[C@H]2c3cc(C(=O)N(C)C)n(Cc4nc5ccccc5[nH]4)c3C[C@H]2CN1C(=O)c1ccccc1`, the composite z-score in assay [1] is 1.32; in [3], -0.423; in assay [4], 1.42; in assay [5], 0.114; in assay [6], 0.178; in assay [7], 0.603. The composite z-score in assay [8] was 0.485; in assay [9] it was 0.778; in assay [10] it was 0.324. For the same molecule, in [2], the z-score is -0.494.
On to `C=CCOC(=O)[C@H]1[C@@H]2C(=O)O[C@@H](c3ccccc3)[C@@H](c3ccccc3)N2[C@@H](c2ccc(OCCOC(=O)[C@@H]3C[C@@H]4C(=O)N[C@@H](CCCC[N+](C)(C)C)C(=O)N4[C@@H]3c3ccc(O)cc3)cc2)[C@]12C(=O)Nc1ccccc12`, for which the composite z-score in [1] was 1.26; in assay [3], 0.498; in assay [4], -0.0632; in assay [5] it was -0.499; in assay [6], -0.0398; in [7], 0.123. Also, the composite z-score in assay [8] is -0.13; in assay [9], 0.425; in assay [10] it was 0.428. In addition, the z-score in assay [2] was -1.11.
For the molecule `Cc1ccc(C(C)CC(O)C2C=CC3C(=O)N(C)C(=O)C3N2NC(=O)OC(C)(C)C)o1` (stereo not given), the composite z-score in [1] stood at 0.598; in assay [3], 1.19; in [4] it was 1.73; in assay [5], 0.0152; in [6], 0.246; in [7] it was 0.424. For the same molecule, the values for the composite z-score in assay [8], in assay [9] and in assay [10] were 0.226, 1.27 and 1.73, respectively. In assay [2], the z-score was 0.255.
`CCc1oc(CC[C@@H](CO)NC(=O)NCCn2cc(C3(O)CCCCC3)nn2)c(C(=O)OC)c1C(=O)OC`: the composite z-score in [1] is 0.814; in assay [3] it was 0.905; in assay [4] it was -0.22; in [5] it was -0.657; in assay [6], 0.048; in assay [7] it was 0.381. Besides, the figures for the composite z-score in assay [8], in assay [9] and in assay [10] were -0.0645, 0.946 and 0.336, respectively. The z-score in [2] was 0.524.
In the case of `CCCCCC1=C2CNC(CCC)(C(=O)OC)C=C2C(C)C1=O` (stereo not given), the composite z-score in assay [1] is 0.514; in assay [3], -0.477; in [4], 1.42; in [5], 1.27; in assay [6] it was -0.0125; in assay [7], 0.811. Besides, the composite z-score worked out at 1.66 in assay [8], 0.997 in [9] and 0.334 in assay [10]. For the same molecule, the z-score in assay [2] is -0.183.
Consider `COCCOC(=O)N1C(=O)[C@@]2(c3cc(C#CC4(O)CCCCCC4)ccc31)[C@H](c1ccc(O)cc1)N1[C@H](c3ccccc3)[C@H](c3ccccc3)OC(=O)[C@H]1[C@@H]2C(=O)Nc1nc2ccccc2s1`, for which the composite z-score in assay [1] was 1.36; in [3], 0.463; in assay [4] it was 2.01; in assay [5], 0.516; in assay [6], 0.0932; in assay [7] it was -0.131. For the same molecule, the composite z-score in [8] is 3.16; in assay [9] it was 1.35; in assay [10] it was 2.21. In addition, the z-score in assay [2] was -0.768.
On to `COc1ccc([Si](C)(C)[C@@H]2[C@@H](CCO)O[C@]3(C(=O)N(Cc4ccc(N5C(=O)COc6ccccc65)cc4)c4ccccc43)[C@H]2C)cc1`, for which the composite z-score in [1] is -0.674; in assay [3], 0.88; in [4], 1.51; in assay [5] it was 0.879; in assay [6], 0.199; in assay [7] it was -0.0146. The composite z-score in assay [8] was -0.394; in [9], 0.572; in [10] it was 0.896. In addition, the z-score in assay [2] was -4.99.
For the molecule `CN(C)CCCCCCNC(=O)[C@@H]1C[C@@H]2C(=O)N[C@@H](CCCCN)C(=O)N2[C@@H]1c1cccc(OCCO)c1`, the composite z-score in assay [1] was 1.49; in [3] it was 1.34; in [4], 2.8; in assay [5], 1.34; in [6], 1.07; in [7], 1.7. Besides, the composite z-score was 3.42 in assay [8], 4.77 in assay [9] and 2 in assay [10]. The z-score in assay [2] is -0.0282.
On to `COCCCNC(=O)[C@@]1(Cc2ccccc2)N=C(c2ccc(OCCCO)cc2)O[C@H]1c1ccccc1`, for which the composite z-score in [1] was 0.53; in assay [3] it was -0.582; in assay [4], 2.34; in [5], 1.05; in assay [6] it was -0.174; in assay [7] it was -0.36. Besides, the composite z-score was -0.442 in assay [8], 1.96 in assay [9] and 2.34 in assay [10]. The z-score in [2] is -1.39.
Turning to `CC(C)C(=C=CC[C@@H](O)c1ccccc1OCCO)CCO`, the composite z-score in assay [1] was -0.79; in [3] it was 0.156; in assay [4], 0.084; in assay [5], -0.21; in [6] it was -0.0836; in assay [7] it was -0.0471. Further, the figures for the composite z-score in assay [8], in assay [9] and in [10] were -0.371, -0.549 and 0.606, respectively. In addition, the z-score in [2] is -1.49.
As for `O=C1OCCC/C=C\[C@H]2OC34C=CCN(Cc5ccccc5)C(=O)[C@H]3N(CCCCCCO)C(=O)[C@@H]4C12` (stereo not given in full), the composite z-score in assay [1] was 0.103; in [3] it was -1.74; in assay [4], -0.046; in assay [5], 0.572; in assay [6], -0.206; in assay [7], -0.0337. For the same molecule, the composite z-score in assay [8] is -0.355; in [9], -1.03; in assay [10], -0.313. Besides, the z-score in assay [2] is -1.3.
Consider `[N-]=[N+]=NCc1ccccc1C[C@@]1(C(=O)NCC(O)CO)N=C(c2ccc(OCCCO)cc2)O[C@@H]1c1ccccc1N=[N+]=[N-]` (stereo not given in full), for which the composite z-score in [1] is 1.39; in assay [3], -0.124; in assay [4] it was 2.21; in assay [5], 1.02; in [6], 0.149; in [7], 0.156. Further, the composite z-score in assay [8] was 2.11; in assay [9] it was 2.18; in assay [10], 0.842. Moreover, the z-score in [2] is -2.72.

For the origin of these results see PubChem BioAssay.
